Only some compounds are listed: those with a hit (about 3.5% of all), similar ones and a draw of the others.
GPR151 activ – activators of human GPR151, primary screen, cell-based, PathHunter beta-arrestin, luminescence. activation, % at 11.2 µM. G-protein coupled receptor 151 (Homo sapiens), Q8TDV0. PathHunter beta-arrestin GPR151 cells. actives 1% (n = 650,000). AID 1508602, 2020; in the data active means activation above about 4.9%;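 further: 0% = median of compound wells and 100% = cells with positive control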
TEAD-YAP block – TEAD-YAP interaction inhibition, primary screen, TEAD-YAP interaction inhibitor project, luminescence, HEK-TIYL cells; TEAD-Gal4/YAP UAS-luciferase luminescence; inhibition, % at 9.12 µM; actives 1.4% (n = 640,000); AID 1259422, 2018; in the data active means inhibition above about 32%;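 further: 0% = median of test compound wells and 100% = reference inhibitor wells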
FBW7 activator – FBW7 E3 ligase activators, primary screen, biochemical, AlphaScreen, human; normalized activity (activation), % at 26.1 µM; F-box/WD repeat-containing protein 7 (Homo sapiens), Q969H0; actives 0.13% (n = 650,000); AID 1259310, 2017; AlphaScreen FBW7–phospho-cyclin E peptide binding, activator screen; in the data active means normalized activity above about 1.9%;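 further: purified mutant Fbw7 with reduced substrate affinity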
MITF inh – MITF inhibitors, primary screen, biochemical, AlphaScreen, human; inhibition, % at 2.6 µM; actives 0.91% (n = 650,000); AID 1259374, 2018; Microphthalmia-associated transcription factor (Homo sapiens), O75030; AlphaScreen MITF homodimerization, bead proximity signal; in the data active means inhibition above about 50%;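 further: 0% = vehicle wells with protein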
Target sequence (O75030 whole entry, looked up): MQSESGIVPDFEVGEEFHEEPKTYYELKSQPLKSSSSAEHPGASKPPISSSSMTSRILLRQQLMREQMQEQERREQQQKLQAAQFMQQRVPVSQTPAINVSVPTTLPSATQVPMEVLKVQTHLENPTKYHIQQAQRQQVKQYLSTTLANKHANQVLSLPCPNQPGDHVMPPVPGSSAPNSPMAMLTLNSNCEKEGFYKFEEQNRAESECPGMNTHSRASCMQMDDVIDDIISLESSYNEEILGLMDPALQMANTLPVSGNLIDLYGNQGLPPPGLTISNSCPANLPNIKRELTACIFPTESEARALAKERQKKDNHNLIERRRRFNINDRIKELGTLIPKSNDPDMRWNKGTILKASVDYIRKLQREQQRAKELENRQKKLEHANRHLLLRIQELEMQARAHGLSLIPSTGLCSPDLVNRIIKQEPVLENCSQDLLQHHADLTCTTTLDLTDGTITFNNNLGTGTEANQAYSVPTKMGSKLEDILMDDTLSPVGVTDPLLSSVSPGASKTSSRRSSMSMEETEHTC
Numbers without * were called inactive; ! = not confirmed by another sample.

SMILES	GPR151 activ	TEAD-YAP block	FBW7 activator	MITF inh
Cc1ccc(NC(=O)c2sc3nc4c(cc3c2N)C(=O)CCC4)cc1C	0.7	65.2*	0.2	0.5
CCc1nc(SCC(=O)NCc2cccs2)c2c(C)c(C)sc2n1	-0.5	-6.2	8.1*	4.2
Oc1c(Cl)cc(CN2CCOCC2)c2cccnc12	0.2	85.5*	-0.7	100.5*
CC1=C(C(=O)Nc2ccc(Br)cn2)C(c2cccs2)C2=C(CC(C)(C)CC2=O)N1 (stereo unspecified)	0.0	35.3*	0.1	-0.5
COCc1c(C(=O)N/N=C/c2cc(Cl)ccc2O)nnn1-c1nonc1N	0.1	60.9*	-0.1	38.0
Cc1cccc(/C(N)=N/OC(=O)c2ccc(Cl)cc2)c1	0.7	-32.7	0.0	9.9
CNC(=S)N(C)CCc1ccc(OC)c(OC)c1	1.2	-7.9	0.4	8.9
COCCN(CCOC)S(=O)(=O)c1ccc(C(=O)Nc2nc(-c3ccc(Cl)cc3)cs2)cc1	-0.4	-5.7	-0.1	-0.8
CN(C)c1ccc(N=Cc2sc3ccccc3c2O)cc1	-1.2	76.2*	0.1	14.8
COC(=O)C1=C(C)N(c2ccc(OC)cc2)C(=O)/C1=C\c1ccc(Cl)cc1	-1.4	-6.3	-0.1	-1.8
O=C(N/N=C/c1cccs1)c1cc2ccccc2cc1O	0.0	-4.1	0.1	8.6
Cc1ccc(S(=O)(=O)Nc2cc(Cl)c(O)c3ncccc23)cc1	-1.0	4.3	-1.2	21.8
CCOC(=O)C1C(=O)C=C(c2cccc(OC)c2)CC1c1ccccc1C (stereo unspecified)	0.8	8.7	0.2	-4.1
N/C(=N\OC(=O)c1cccc2ccccc12)c1ccc(Cl)cc1	0.8	-7.7	2.1*	12.9
COc1cccc(CC(=O)n2nc(N)c3cc4ccc(OC)cc4nc32)c1	0.2	8.4	0.2	3.8
O=C1C(NC2CCCC2)=C(N2CCCCC2)C(=O)c2ccccc21	-2.2	85.9*	0.4	11.4
COc1ccc(-c2cc3c(nn2)Nc2ccccc2S3)cc1	-4.0	85.6*	0.9	8.2
CCN(CC)CCN1C(=O)c2cccc3c(Cl)ccc(c23)C1=O	0.5	70.5*	-0.1	2.7
O=C(CSc1nc2cc(C(=O)NCC3CCCO3)ccc2c(=O)n1CC1CCCO1)NC1CCCCC1 (stereo unspecified)	0.8	0.0	0.5	1.8
CS(=O)(=O)Nc1ccc(-c2nnc(SCC(=O)Nc3ccccc3F)o2)cc1	0.1	37.1*	0.1	6.3
Nc1ncc(Br)cc1S(=O)(=O)N1CCC(N2CCCCC2)CC1	-1.2	-5.9	0.1	10.1
Cc1nc2nc(-c3cccs3)cn2nc1C	-4.6	-22.8	0.0	6.0
CC(C)(C)C(=O)Nc1nnc(-c2ccc(Cl)cc2)s1	-1.2	-39.3	-0.1	-3.8
Cc1ccc(OCc2cc(C(=O)N(C)CCC3CCOCC3)no2)cn1	3.6	39.3*	0.0	-1.2
CC(C)Nc1cc(N2CCN(C)CC2)c2noc3c2c1C(=O)c1ccccc1-3	-0.3	7.4	-0.7	52.1*
SMILES	GPR151 activ	TEAD-YAP block	FBW7 activator	MITF inh
c1cn2cc(Cc3nnc4n3CCCCC4)nc2s1	-0.6	-2.5	-0.6	4.8
c1ccc(Nc2cc(Nc3ccc(N4CCOCC4)cc3)ncn2)cc1	1.5	-15.9	0.2	23.5
COc1ccc(-c2nnc3n2N=C(c2ccc4c(c2)OCCO4)CS3)cc1	-1.3	45.6*	0.0	7.0
COc1ccc(S(=O)(=O)N2CCN(CC(=O)Nc3ccccc3F)CC2)cc1	1.2	-1.5	0.0	4.8
C/C=C/COC(=O)c1[nH]c2c(c1C)C(=O)CC(c1cccs1)C2 (stereo unspecified)	2.1	42.5*	-0.1	0.2
c1cc(-n2cnc(N3CCOCC3)n2)ccc1Nc1ncc2ccc(-c3cn[nH]c3)cc2n1	0.0	95.7*	1.0	18.2
CCn1cnc2cc(N3Cc4ccccc4C3=N)ccc21	-0.3	-5.9	-0.1	-10.6
N#CCCN(C(=O)CCl)c1ccccc1F	-1.6	46.2*	0.0	13.2
O=C(Nc1cccnc1)C(=O)C1C(=O)Nc2ccccc21 (stereo unspecified)	0.5	3.5	-0.7	-2.2
Cc1ccc(NC(=O)CN2CCC(C(=O)NCc3ccccn3)CC2)cc1	-0.4	-2.5	0.0	3.9
Cc1cc(Nc2ccc(Cl)cc2)nc(N)n1	-0.5	-58.8	0.0	0.5
CCS(=O)(=O)N1CC=C[C@@H]1C(=O)NC1CC1	1.3	0.6	-0.1	-10.0
CCOc1ccc(C(=O)Nc2nn3c(-c4ccc(OC)cc4)nnc3s2)cc1	-0.7	-3.7	-0.1	-10.8
CC(=O)Oc1ccc(C(=O)O/N=C(\N)c2cccnc2)cc1	-8.3	34.6*	-0.3	3.5
OCCN1CCN(Cc2c3ccccc3cc3ccccc23)CC1	-0.9	12.8	0.6	11.2
Cc1ccc(N2C(=O)/C(=C/c3ccc(N(C)C)cc3)N=C2c2ccccc2F)c(C)c1	2.1	67.6*	0.1	-9.9
O=C(NCc1cccc(C(F)(F)F)c1)c1csc(Nc2ccc(N3CCOCC3)cc2)n1	2.6	51.4*	0.1	22.1
CCOC(=O)c1ccc(NC(=O)CC23CC4CC(CC(C4)C2)C3)cc1	-0.7	69.3*	0.0	9.8
CCN1CCN(CCCOc2ccc(OC)cc2)CC1	0.7	-3.0	-0.1	28.5
Cc1ccc(-n2nc3ccc(N)cc3n2)cc1Cl	-0.9	-20.2	-0.1	-4.7
O=c1cc2oc3cc(O)c(O)cc3c(-c3ccc4c(c3)OCO4)c-2cc1O	-1.1	18.3	-1.1	113.3*
Cc1ccc(Oc2ccc(-n3c(C)ccc3C)cc2)cc1	0.8	-2.0	-0.1	8.5
CCN1C(=O)c2cccc3c(N)ccc(c23)C1=O	-0.5	6.8	0.3	57.0*
C1=NC2(CCCC2)Cc2c1ccc1ccccc21	-1.9	32.2*	-0.4	-8.4
C=CCn1c(=NC(=O)C2CC2)sc2cc(OCC)ccc21	-0.1	-40.5	-0.1	-0.6
Cc1ccc(N2CCN(C(=O)Cc3nn(C)c(=O)c4ccccc34)CC2C)cc1 (stereo unspecified)	-0.2	37.8*	0.0	4.5
